High-throughput results from PubChem.
Cardiac RTF inh – cardiac RTF calcium sensitivity inhibitors, primary screen, biochemical, IANBD-TnC fluorescence, EC70 calcium; IANBD-labeled cardiac RTF, Ca2+ fluorescence; Troponin I, cardiac muscle (Homo sapiens) + Troponin T, cardiac muscle (Homo sapiens) + …; 0.12% of 340,000 active; AID 493244, 2011; inhibition, % at 7.15 µM;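 active means inhibition above the mean inhibition of all tested compounds plus 3 SD, cut at about 17% in these data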;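 further: assay run at fixed EC70 calcium of 1.6 mM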
TMEM16A act – TMEM16A chloride channel activators or potentiators, primary screen, cell-based, HTS | Anoctamin-1 (Mus musculus), Q8BHY3 | HEK293 TMEM16A/YFP-H148Q/I152L, iodide quench fluorescence; active compounds read low | B-score at 10 µM | 0.3% of 340,000 active;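 active means fluorescence-ratio B-score plate-corrected deviation score at least 3 library SD below zero, with starting fluorescence score within 5 deviations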;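 further: channel opened by trigger with iodide after compound preincubation; score built on the fluorescence ratio of max minus min over baseline; more negative score means more quench and so TMEM16A activation or potentiation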
Target sequence (Q8BHY3 whole entry, looked up): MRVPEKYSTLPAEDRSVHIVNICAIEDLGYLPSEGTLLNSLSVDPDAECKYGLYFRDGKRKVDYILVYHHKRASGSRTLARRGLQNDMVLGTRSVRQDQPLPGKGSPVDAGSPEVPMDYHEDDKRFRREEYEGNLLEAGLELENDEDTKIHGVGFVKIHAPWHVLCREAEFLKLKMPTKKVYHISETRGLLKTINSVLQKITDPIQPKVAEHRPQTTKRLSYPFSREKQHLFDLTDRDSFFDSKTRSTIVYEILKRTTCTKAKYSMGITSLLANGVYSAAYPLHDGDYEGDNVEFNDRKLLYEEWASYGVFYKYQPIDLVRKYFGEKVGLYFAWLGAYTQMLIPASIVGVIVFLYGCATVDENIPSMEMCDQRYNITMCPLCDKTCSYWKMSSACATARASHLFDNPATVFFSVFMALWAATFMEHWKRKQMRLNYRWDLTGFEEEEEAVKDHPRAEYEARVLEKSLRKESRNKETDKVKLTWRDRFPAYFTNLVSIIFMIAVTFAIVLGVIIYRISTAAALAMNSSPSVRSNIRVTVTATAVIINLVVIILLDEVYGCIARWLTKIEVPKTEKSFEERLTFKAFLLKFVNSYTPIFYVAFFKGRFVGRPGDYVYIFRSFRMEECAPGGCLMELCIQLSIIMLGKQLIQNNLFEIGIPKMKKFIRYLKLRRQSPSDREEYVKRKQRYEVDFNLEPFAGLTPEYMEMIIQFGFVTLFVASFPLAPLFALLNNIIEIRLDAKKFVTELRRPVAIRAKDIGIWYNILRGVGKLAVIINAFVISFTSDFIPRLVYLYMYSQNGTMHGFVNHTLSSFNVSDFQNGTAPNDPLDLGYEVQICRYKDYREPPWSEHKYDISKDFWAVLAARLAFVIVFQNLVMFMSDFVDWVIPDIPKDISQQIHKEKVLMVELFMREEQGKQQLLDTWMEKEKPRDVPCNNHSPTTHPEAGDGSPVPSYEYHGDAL
CRFR2-BP ag – agonists of CRF-BP/CRF-R2 complex, primary screen, cell-based, HEK293, calcium dye fluorescence, uHTS | CRF-binding protein / CRF receptor 2 complex (human) | calcium dye fluorescence (FLIPR); percent of saturating CRF peptide response | activation, % at 13.2 µM | 0.46% of 350,000 active | AID 588473, 2011;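 active means activation of at least 50%, plus an integration ratio under a set limit after plate pattern correction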
RTF Ca sens act – cardiac RTF calcium sensitivity activators, primary screen, biochemical, IANBD-TnC fluorescence, EC20 calcium; 0.24% of 340,000 active; Troponin I, cardiac muscle (Homo sapiens) + Troponin T, cardiac muscle (Homo sapiens) + …; AID 493008, 2010; IANBD-labeled TnC RTF fluorescence at EC20 calcium; 0% EC20 calcium, 100% full calcium; activation, % at 7.2 µM;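 active means activation above the mean over all tested compounds plus 3 SD, cut at about 30% in these data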;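 further: rise in fluorescence read as greater calcium sensitivity of cardiac thin filaments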
ANO1 block – TMEM16A chloride channel inhibitors, primary screen, cell-based, HTS; normalized B-score (activity score, 25-100; higher = stronger inhibition) at 10 µM; 1.2% of 310,000 active; AID 588511, 2011; HEK293 TMEM16A/YFP iodide influx fluorescence, ionomycin; Anoctamin-1 (Mus musculus), Q8BHY3;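 active means ratio plate-corrected score three or more library SD toward inhibition, starting fluorescence score within five deviations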;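 further: score derived from kinetic fluorescence span divided by baseline fluorescence per well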
CRFBP-R2 block – antagonists of CRF-BP/CRF-R2 complex, primary screen, cell-based, HEK293, calcium dye fluorescence, uHTS; CRF-induced calcium fluorescence; AID 588475, 2011; 0.59% of 350,000 active; inhibition, % at 11.8 µM;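 active means inhibition of the ligand-induced calcium signal above about 50% at the single tested concentration, limit read from the data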
TMEM16A reconf – TMEM16A chloride channel inhibitors, confirmation, cell-based, re-confirmation. shares compounds with ANO1 block. HEK293 TMEM16A/YFP-H148Q, iodide quench fluorescence; ionomycin added to raise cell calcium. inhibition, % at 10 µM. 39% of 2,300 active;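 active means mean duplicate percent inhibition, scaled so buffer wells are 0 and the reference blocker 100, over three buffer SD above buffer mean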
HEK293 Ca mobil – calcium mobilization in TMEM16A/YFP HEK293 cells, confirmation, counter-screen for TMEM16A inhibitor project; calcium response (% of ionomycin), % at 10 µM; AID 652231, 2013; shares compounds with ANO1 block; Fluo4 calcium mobilization; 2% of 2,300 active;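 active means duplicate-averaged calcium signal over 20% of the ionomycin maximum, relative to buffer baseline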;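 further: each well's signal is peak minus trough fluorescence divided by its pre-addition baseline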
YFP-HEK293 quench – iodide YFP quench changes in parental YFP-HEK293, counter-screen for TMEM16A inhibitor project, cell-based; shares compounds with ANO1 block; ionomycin; YFP ratio F(max-min)/F0 at 10 µM; 2,300 tested, under 10 active;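 active means yellow fluorescent protein signal ratio exceeding the buffer control mean by over 5 SD of those controls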;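 further: ratio is mean of duplicate wells from kinetic YFP trace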
ClC-1 rat inh – ClC-1 chloride channel inhibition, selectivity assay for TMEM16A inhibitor project, cell-based, voltage-dependent ClC-1. 2,300 tested, under 10 active. shares compounds with ANO1 block. AID 652236, 2013. CHO ClC-1-YFP, iodide influx fluorescence quench; iodide control reads 0, buffer control 100. ratio percent, % at 10 µM;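 active means duplicate-mean ratio percent above the mean of iodide-only control wells, which defines zero, plus 5 of their SD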;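 further: higher percent means stronger block of ClC-1 iodide influx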
Of the large screens only hits and unclear results are named; the others gave an inactive call (follow-up assays come after a bar, where shown). Only some compounds are listed: those with a hit (about 2.4% of all), similar ones and a draw of the others.

O=C1CSC(c2cccc(F)c2)N1c1c(F)cccc1F (configuration not stated)	none
COc1ccc(CCn2c(=S)[nH]c3cc(C(=O)NCc4ccco4)ccc3c2=O)cc1OC	ANO1 block 25 | TMEM16A reconf inactive | HEK293 Ca mobil inactive | YFP-HEK293 quench inactive | ClC-1 rat inh inactive
O=C(COC(=O)c1ccc(O)cc1)Nc1cccc(S(=O)(=O)N2CCCCC2)c1	ANO1 block 25 | TMEM16A reconf inactive | HEK293 Ca mobil inactive | YFP-HEK293 quench inactive | ClC-1 rat inh inactive
CCC(=O)c1ccc(OCC(=O)Nc2cccc(S(=O)(=O)N(C)c3ccccc3)c2)cc1	none (no result: ANO1 block)
Cc1c(S(=O)(=O)NC2CCCCC2)c(=O)n(C)c(=O)n1C	none
COc1ccccc1CNC(=O)c1nn(-c2ccc(C)cc2)c(=O)c2c1c1ccccc1n2C	none | TMEM16A reconf inactive | HEK293 Ca mobil inactive | YFP-HEK293 quench inactive | ClC-1 rat inh inactive
Cc1ccc(Cl)cc1N1CCN(C(=O)c2cc3c(=O)n(C)c4ccccc4c3n2C)CC1	ANO1 block 100 | TMEM16A reconf 29% | HEK293 Ca mobil inactive | YFP-HEK293 quench inactive | ClC-1 rat inh inactive
NC(=O)[C@@H]1[C@@H]2C(=O)N(c3ccc(F)cc3)C(=O)[C@@H]2[C@H]2C=Cc3ccccc3N21	none (no result: Cardiac RTF inh, RTF Ca sens act) | TMEM16A reconf 20% | HEK293 Ca mobil inactive | YFP-HEK293 quench inactive | ClC-1 rat inh inactive
O=C(CSc1nc2ncc(Br)cc2[nH]1)Nc1ccccc1-c1ccccc1	ANO1 block 100 | TMEM16A reconf inactive | HEK293 Ca mobil inactive | YFP-HEK293 quench inactive | ClC-1 rat inh inactive
CC(=O)c1cccc(S(=O)(=O)Nc2ccc3nc(C)sc3c2)c1	ANO1 block 100 | TMEM16A reconf inactive | HEK293 Ca mobil inactive | YFP-HEK293 quench inactive | ClC-1 rat inh inactive
Cc1ccccc1N=CC1=C(O)c2ccccc2C1=O	none
CN(C(=O)c1ccc(S(=O)(=O)c2cccc(Cl)c2)c([N+](=O)[O-])c1)C1CCCCC1	ANO1 block 25 | TMEM16A reconf inactive | HEK293 Ca mobil inactive | YFP-HEK293 quench inactive | ClC-1 rat inh inactive
Cc1cccc(C)c1OCC(=O)N/N=C/c1ccc2c(c1)OCO2	none
Cc1ccc(CNC(=O)CCNS(=O)(=O)c2cccc3nsnc23)cc1	ANO1 block 100 | TMEM16A reconf inactive | HEK293 Ca mobil inactive | YFP-HEK293 quench inactive | ClC-1 rat inh inactive
O=C(COc1cc2oc(=O)cc(-c3ccccc3)c2cc1Cl)NCCN1CCOCC1	none
CCN(CC)c1ccc(C=Nc2ccc(C)cc2)c(O)c1	none
COc1cc2c(cc1NCc1ccccn1)oc1ccccc12	ANO1 block 100 | TMEM16A reconf inactive | HEK293 Ca mobil inactive | YFP-HEK293 quench inactive | ClC-1 rat inh inactive
COc1ccc(/C=N/NS(=O)(=O)c2ccc(C)cc2)cc1OC(=O)c1ccccc1	none
O=S(=O)(Nc1ccccc1O)c1ccc(-c2ccccc2)cc1	ANO1 block 100 | TMEM16A reconf 57.5% | HEK293 Ca mobil inactive | YFP-HEK293 quench inactive | ClC-1 rat inh inactive
Cc1c(C(=O)O)sc2nc(-c3cccs3)cc(C(F)(F)F)c12	none
COc1ccc(S(=O)(=O)C(C#N)c2nc3ccccc3nc2N2CCCC(C)C2)cc1 (configuration not stated)	ANO1 block 100 | TMEM16A reconf 56.0% | HEK293 Ca mobil inactive | YFP-HEK293 quench inactive | ClC-1 rat inh inactive
Cc1cccc(Nc2cc(=O)n(C)c(=O)[nH]2)c1	none
O=S(=O)(c1ccc(C2CCCCC2)cc1)N1CCCC1	ANO1 block 25 | TMEM16A reconf inactive | HEK293 Ca mobil inactive | YFP-HEK293 quench inactive | ClC-1 rat inh inactive
Nc1c(C(=O)NCCc2ccccc2)nnn1Cc1ccccc1	none | TMEM16A reconf inactive | HEK293 Ca mobil inactive | YFP-HEK293 quench inactive | ClC-1 rat inh inactive
Fc1ccc(-c2nc(-c3cnccn3)no2)c(Cl)c1	none
CC1Sc2ccc(S(=O)(=O)N3CCC(C(=O)Nc4ccc(Cl)cc4)CC3)cc2NC1=O (configuration not stated)	ANO1 block 25 | TMEM16A reconf 32% | HEK293 Ca mobil inactive | YFP-HEK293 quench inactive | ClC-1 rat inh inactive
N#CC1=C2SCC(O)(c3ccccc3)N2C(=O)CC1c1ccccc1 (configuration not stated)	ANO1 block 100 | TMEM16A reconf 16.5% | HEK293 Ca mobil inactive | YFP-HEK293 quench inactive | ClC-1 rat inh inactive
O=C1C2CC=CCC2C(=O)N1c1ccc(N2CCN(c3ccccn3)CC2)c([N+](=O)[O-])c1 (configuration not stated)	none
N#Cc1nc(-c2ccccc2)oc1NCc1ccco1	none
CC1Sc2ccc(S(=O)(=O)CCC(=O)NCc3ccc(Cl)cc3)cc2NC1=O (configuration not stated)	ANO1 block 25 | TMEM16A reconf inactive | HEK293 Ca mobil inactive | YFP-HEK293 quench inactive | ClC-1 rat inh inactive
CC(NC(=O)CCCCCNC(=O)N1CCn2c1nc1ccccc12)c1ccccc1 (configuration not stated)	none
COc1ccc(NC(=O)Cn2nnc(-c3ccccc3NS(=O)(=O)c3ccccc3)n2)cc1	ANO1 block 100 | TMEM16A reconf 38% | HEK293 Ca mobil inactive | YFP-HEK293 quench inactive | ClC-1 rat inh inactive
COc1ccccc1/C=C1/SC(=S)N(CCC(=O)Nc2cccnc2)C1=O	none
